# Results as given in PubChem BioAssay AID1117361 (Southern Research Institute, 2015).
# Among all 3,600 compounds or so, about 900 (25%) were called active. No rule for the calls is given here. A selection follows. Results with a measured potency or affinity are listed apart.
# Biological target: Protein Tat (Human immunodeficiency virus type 1 group M subtype B (isolate HXB2)) (UniProt P04608)
# Experiment: HIV-1 Tat–TAR interaction blockers – biochemical, fluorescence polarization, FAM-labeled TAR RNA, counter-screen for Vif-APOBEC3G degradation inhibitor project, dose response (AID 1117361)
# Details: Tat-TAR RNA binding; series mostly up to 100 µM
row,Structure (SMILES),outcome
1,CC(C)CC(c1nnnn1C1CCCCC1)N1CCN(c2ncccn2)CC1 (configuration not stated),inactive
2,Cc1ccc(C(c2nnnn2CC2CCCO2)N2CCN(C)CC2)cc1 (configuration not stated),inactive
3,CCC(=O)Nc1cc(C(=O)OCC(=O)c2ccccc2Cl)ccc1C,inactive
4,O=C(NCc1ccc(Cl)cc1)c1ccccc1Oc1ccccc1,inactive
5,COC(Cc1nnc(SC)n1-c1ccc(Cl)cc1)OC,inactive
6,O=C(O)c1ccc(-n2c(-c3cc(-c4ccco4)[nH]n3)n[nH]c2=S)cc1,inactive
7,CCOC(=O)CSc1nc2c(sc(=S)n2-c2ccccc2OC)c(=O)n1Cc1ccco1,inactive
8,CCCn1c(Sc2nc3c(c(=O)[nH]c(=O)n3C)n2CCC)nc2c1c(=O)[nH]c(=O)n2C,inactive
9,CCC(C)n1cnc2c(c1=O)c1nc3ccccc3nc1n2-c1ccc2c(c1)OCCO2 (configuration not stated),inactive
10,CCCn1nnnc1-c1cccc(Cl)c1,inactive
11,COc1ccc(C(=O)CSc2nnc3n2CCCN3C(=O)Nc2ccccc2)cc1,inactive
12,CN(C)c1nc(N)nc(CSc2nc3c(c(=O)n(C)c(=O)n3C)n2Cc2ccccc2F)n1,inactive
13,CC(=O)Nc1ccc(OCC(O)CNC2CCCC2)cc1 (configuration not stated),inactive
14,CC(=O)c1ccc(N2C(=NC(=O)C3CCCO3)SC3CS(=O)(=O)CC32)cc1 (configuration not stated),inactive
15,O=C(c1cc2ccccc2oc1=O)N1CCN(c2ccc(N3CCOCC3)nn2)CC1,inactive
16,O=C(c1cccnc1NCc1ccc(F)cc1)N1CCOCC1,inactive
17,COc1ccccc1C1NC(c2ccccc2OC)C(C)C(=O)C1C (configuration not stated),inactive
18,CCOc1ccc(C2NC(=O)C(C#N)=C(S)N2c2ccc(OC)cc2)cc1OC (configuration not stated),inactive
19,CC1(CCc2ccc3c(c2)OCO3)NC(=O)c2ccccc2N1 (configuration not stated),inactive

row,Structure (SMILES),outcome
1,O=C(COc1ccccc1C(=O)O)Nc1ccc(SC(F)F)cc1,inactive
2,CCOC(=O)c1c(NC(=O)c2cccs2)sc(C)c1C,inactive
3,CCCc1cc(=O)[nH]c(SCC(=O)Nc2cc3c(cc2C(C)=O)OCO3)n1,inactive
4,Cc1cc(NC(=O)CCC(=O)N(CCC(C)C)C(C(=O)NC2CCCC2)c2cccnc2)no1 (configuration not stated),inactive
5,COc1ccc2c3c(c(=O)oc2c1OCC(=O)C(C)(C)C)CCCC3,inactive
6,Cc1cc(C)c2nc(N3CCCN(C(=O)c4cnccn4)CC3)c(C#N)cc2c1,inactive
7,NS(=O)(=O)c1cccc(NS(=O)(=O)c2ccc(/C=C/C(=O)OCC(=O)c3ccccc3)cc2)c1,inactive
8,Cc1ccc(-n2nnnc2SCc2ccccn2)cc1C,inactive
9,Cc1cc(SCC2=NNC(=O)C2)c(Cl)cc1Cl,inactive
10,O=C(CN1C(=O)CSC1=O)Nc1ccccc1N1CCOCC1,inactive
11,O=C(/C=C/c1ccco1)NC(=S)Nc1ccc(C(=O)O)cc1,inactive
12,CCC(=O)N1CCN(c2ccccc2NC(=O)c2cccc(C)c2)CC1,inactive
13,O=C(/C=C/c1ccco1)Nc1ccc(Oc2ccccc2)cc1,inactive
14,Cc1cccc(NC(=O)CC2NC3CCCCC3NC2=O)c1 (configuration not stated),inactive
15,Cc1ccc2c(c1)CCCN2C(=O)c1cc(C)c(C)s1,inactive
16,Cc1ccc(NC(=O)C(C)Sc2nc3nc(C)cc(C)n3n2)cc1 (configuration not stated),inactive
17,Cc1cc(C)n(-c2ncc(-c3ccccc3)nn2)n1,inactive
18,C=CCOC(=O)CN1C(=O)c2ccccc2C1=O,inactive
19,O=C(NC1CCCCC1)c1sc(=S)n2c1[nH]c(=O)c1ccccc12,inactive

row,Structure (SMILES),outcome
1,Cc1ccc(-n2nnnc2SCn2nnc3ccccc3c2=O)cc1,inactive
2,Cc1cccc(CCNC(=O)CCc2nc(-c3ccccc3F)no2)c1,inactive
3,Cc1cc(C)nc(N(C#N)CN2C(=O)c3ccccc3S2(=O)=O)n1,inactive
4,CCOC(=O)CS(=O)(=O)c1ccc2ccccc2c1,inactive
5,Nc1ccc(S(=O)(=O)c2cc(O)c3ccccc3c2O)cc1,inactive
6,CCc1cc(C=NC2CCCCC2)c(O)s1,inactive
7,CN(C)NC(=S)NC1CCS(=O)(=O)C1 (configuration not stated),inactive
8,CCCOc1ccc2[nH]cc(C(=O)O)c(=O)c2c1,inactive
9,Cc1ccc(Oc2ccc(/C=N/O)cn2)cc1,inactive
10,O=S(=O)(Nc1ccc2c(c1)nc1n2CCN(Cc2ccccc2)C1)c1ccc(Cl)cc1,inactive
11,COCCCNc1nc2c(c(=O)n(C)c(=O)n2C)n1Cc1cccc(OC)c1,inactive
12,CCCCc1c(C)nc2ccc(Br)cc2c1SCCC#N,inactive
13,COc1cc2ccccc2nn1,inactive
14,COc1ccc(C)cc1Nc1c2c(nc3ccccc13)CCC2,inactive
15,CC(=O)Nc1nonc1NC(=O)CSC1=NCCS1,inactive
16,CNC(=O)CN1C(=O)NC2(CCc3ccccc32)C1=O (configuration not stated),inactive
17,O=C(CSc1nnc(CN2CCOCC2)n1-c1ccccc1)Nc1ccc(Cl)cc1,inactive
18,CC1(C)CC(=O)C2=C(C1)N(Cc1cccnc1)C(=O)C2(NC(=O)C1CC1)C(F)(F)F (configuration not stated),inactive
19,Cc1cc(C)cc(N(CCC#N)C(=O)CSc2nc3nc(C)cc(C)n3n2)c1,inactive
